PGK inhibitor: inhibitors of T. brucei phosphoglycerate kinase | 380,000 compounds, 0.043% hits | P07378 | Potency, µM (top dose mostly 57.5 µM), without a hit: at the highest dose activity change, negative = inhibition, most hits filed as inhibitors | AID 602233 | PGK/GAPDH coupled, Kinase-Glo luminescence, 60 min; further: nearly all actives have a fitted effect of over 60% in size
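Luminescent ATP detection (Kinase-Glo Plus) follows a 60-minute room-temperature incubation, with wells lacking PGK as controls. Buffer: 100 mM TEA (pH 7.6), 5 mM MgCl2, 0.01% Tween-20. Coupling enzyme GAPDH (100 nM final) supplies unstable 1,3-BPG in-well.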
KAT2A inh: inhibitors of human GCN5L2 histone acetyltransferase | Q92830 | AID 504327 | 390,000 compounds, 0.21% hits | GCN5L2 HAT assay, ThioGlo1 CoA-SH fluorescence | Potency, µM (top dose mostly 58.9 µM), for inactives: at the top dose activity change, negative = inhibition, most hits filed as inhibitors
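GCN5L2 (20 nM) in 50mM HEPES pH 7.5, 0.1mM EDTA, 0.01% Tween-20 preincubated 15 min with compounds at room temperature. Reaction started with H3(1-25) 75uM, acetyl-CoA 70uM, ThioGlo1 50uM; CoA-thiol fluorescence (Ex340/Em540) read at 0 and 20 min.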
GLS inh: inhibitors of human glutaminase (GLS). O94925. GLS enzymatic activity, qHTS titration. Potency, µM (doses to about 45.5 µM), without a hit: top-dose activity change, negative = inhibition, hits mostly inhibitors. 410,000 compounds, 0.21% hits. AID 624170
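Human kidney-isoform GLS in 45 mM KH2PO4 pH 8.2, 0.02% Tween-20, with compound, started with 1mM L-Glutamine (added stock). Glutamate oxidase/HRP/Amplex red coupled fluorescence read at start and after 30 min at RT.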
USP2a block: blocks human ubiquitin-specific protease USP2a. O75604. USP2 core, Ub-CHOP2 coupled fluorogenic reporter, 485/531. Potency, µM (titrated, usually from 38.3 µM), inactives show top-dose activity change, negative = inhibition, hits mostly inhibitors. 330,000 compounds, 0.01% hits. AID 463254;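 further: plate controls were DMSO wells for no effect and full inhibition by NEM control for full effect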
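USP2 core (10nM final) preincubated 30min RT with compound in 20mM Tris-HCl pH 8.0, 2mM CaCl2, 2mM beta-mercaptoethanol, 0.05% CHAPS; 25nM Ub-CHOP2 plus 25nM reporter substrate added, fluorescence (Ex485/Em531) read after 60min.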
Tb PFK inh: T. brucei PFK enzyme inhibition; Potency, µM (highest dose often 57.5 µM), for inactives: top-dose activity, negative = inhibition, usual class: inhibitors; 330,000 compounds, 0.17% hits; T. brucei PFK, ADP-Glo luminescence; O15648; AID 485367;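 further: 0% = uninhibited 1x PFK enzyme wells and -100% = no-enzyme wells; nearly all actives have a fitted effect of over 60% in size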
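Luminescent ADP detection (ADP-Glo, two-step: ATP depletion then ADP-to-ATP conversion for luciferase) reported PFK activity after 45 min room-temperature reaction of 1.25 nM enzyme with 0.5 mM F6P and 0.1 mM ATP at pH 8.0.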
An asterisk follows results filed as active; i = inactive; ? = inconclusive; / = no result shown. This is a sample that favours compounds with a hit; in the whole collection about 0.52% have one here. The call rests on the fitted dose curve; in most records, active means well fitted curve in the direction sought with a large enough effect; inconclusive means small, poorly fitted or top-dose-only effect, or another doubt; inactive means no such curve, though single readings can be large; an effect the other way counts as inactive or inconclusive. Unless noted, on the % scale 0 is the no-effect control and ±100 the full control effect; potency means the concentration at half of the fitted maximal effect.

SMILES	PGK inhibitor	KAT2A inh	GLS inh	USP2a block	Tb PFK inh
CC(=O)OCC(=O)[C@@]1(O)[C@H](C)C[C@H]2C3C[C@H](F)C4=CC(=O)C=CC4(C)C3[C@@H](O)CC21C (stereo partly drawn)	/	/	-1%	/	/
COc1cc([C@@H]2c3cc4c(cc3[C@@H](O[C@@H]3O[C@H]5CO[C@H](C)O[C@H]5[C@H](O)[C@@H]3O)[C@H]3COC(=O)[C@H]23)OCO4)cc(OC)c1OP(=O)(O)O	/	/	2%	/	/
CN(CC(=O)Nc1c(Cl)cccc1Cl)C(=O)c1ccccc1SCC(=O)N1CCCC1	14%	1%	16µM*	1%	1%
COc1ccccc1N1CCN(c2ncnc3c2cnn3-c2cc(Cl)ccc2C)CC1	-3%	0%	1%	/	/
CCCCCCC/C=C\CCCCCCCCC(=O)O	/	8.9µM*	/	/	/
Cc1cccc(C2=NN(c3ccccc3)[C@@H](C(=O)N3CCOC3=O)[C@@H]2c2ccc(F)cc2)c1	-8%	32µM*	-1%	3%	0%
CN(C)S(=O)(=O)c1ccc(C(=O)NCCSc2c(-c3ccc(Br)cc3)[nH]c3ccccc23)cc1	i	2%	6%	/	/
CSc1nc(SCC(=O)O)c2sc3nc(-c4ccccc4)c4c(c3c2n1)CCC4	?	?	14µM*	4%	2%
CCOc1ccc(-c2cc(CCCC(=O)NCCc3ccc(SC)cc3)no2)cc1	-3%	-1%	0%	/	/
Cc1cc(Cl)ccc1N=c1ssnc1Cl	6%	28µM*	39%	-7%	?
CCOC1=C2CN(S(=O)(=O)c3ccc(C)cc3)[C@H](c3cccc4ccccc34)C[C@H]2C(C#N)(C#N)C(C#N)(C#N)C1	/	/	-11%	/	/
COc1ccc(/C=C2\CCc3c2nc2ccccc2c3C(=O)O)cc1OC	-13%	?	11µM*	2%	1%
Cc1ccc(O)c(NC(=S)NC(=O)CC(C)C)c1	-10%	3%	32%	1%	1%
CCOCC(=O)Nc1ccc(-c2cn3cccnc3n2)cc1	i	35µM*	1%	3%	1%
CCc1ccc(NC(=O)C(C)Sc2nc(-c3ccco3)c(C#N)c(=O)[nH]2)cc1 (stereo not drawn)	-14%	-12%	20µM*	-1%	1%
CCc1ccc(CN2CCC(CO)(CC3CCCCO3)CC2)o1 (stereo not drawn)	-8%	18µM*	-11%	7%	-1%
O=C(CCC1CCCCC1)Nc1ccccc1-c1ccccc1	-11%	3.2µM*	-10%	-1%	0%
CSc1nc(N(C)CCO)c2sc3nc(-c4ccco4)c4c(c3c2n1)CCC4	?	?	13µM*	0%	?
Cc1ccc(/C=N/n2c(-c3ccccc3)csc2=S)cc1	/	/	-5%	/	/
CCOc1cc(/C=C(\C#N)C(=O)Nc2cccc(C(=O)O)c2)cc(Br)c1OC(=O)c1ccc(OC)cc1	1%	25µM*	4%	-17%	-5%
COC(=O)c1c(SCC(=O)Nc2ccccc2OC)[nH]c2ccccc2c1=O	-12%	-9%	-5%	/	/
OCC1OC(O)C(O)C(O)C1O (stereo not drawn)	/	?	-11%	/	/
O=C(Cn1cnc2sc(-c3ccccc3)cc2c1=O)NCc1ccco1	13µM*	?	?	?	6%
Cc1ccc(N2C(=O)C3C4C=CC(C4)C3C2=O)cc1C (stereo not drawn)	5%	0%	-6%	-1%	-8%
Cc1cccc(-c2noc(-c3ccccc3OCC(=O)Nc3ccccc3[N+](=O)[O-])n2)c1	3%	-13%	1%	/	/
SMILES	PGK inhibitor	KAT2A inh	GLS inh	USP2a block	Tb PFK inh
O=C(OCC1OC(OC(=O)c2cc(O)c(O)c(OC(=O)c3cc(O)c(O)c(O)c3)c2)[C@@H](OC(=O)c2cc(O)c(O)c(OC(=O)c3cc(O)c(O)c(O)c3)c2)C(OC(=O)c2cc(O)c(O)c(OC(=O)c3cc(O)c(O)c(O)c3)c2)C1OC(=O)c1cc(O)c(O)c(OC(=O)c2cc(O)c(O)c(O)c2)c1)c1cc(O)c(O)c(OC(=O)c2cc(O)c(O)c(O)c2)c1 (stereo partly drawn)	/	3.5µM*	28%	/	/
CCS(=O)(=O)N1CCCc2cc(C(=O)Nc3cc([N+](=O)[O-])ccc3C)ccc21	14%	-3%	4%	/	/
CCN(CC)C(=S)SCC(=O)c1ccc(F)cc1	-3%	-4%	5%	-2%	3%
Clc1cc(Cl)c(OCC#CI)cc1Cl	/	14µM*	-26%	/	/
O=[N+]([O-])c1ccc(Nc2ccccc2)c2nonc12	-7%	-3%	4%	2%	-5%
O=C(O)c1ccc(NS(=O)(=O)c2cc(Cl)ccc2Cl)cc1	-2%	-11%	6%	2%	4%
O=S(=O)(O)c1cccc2c(N=Nc3ccc(O)c4ncccc34)cccc12	?	?	8.9µM*	-9%	?

Source: PubChem
